# Source: paper PMC7862700, “An all-to-all approach to the identification of sequence-specific readers for epigenetic DNA modifications on cytosine”
# Assays:
# Assay in all cases: DAPPL (digital affinity profiling via proximity ligation, sequencing); 10 mM Tris-HCl pH 7.5, 50 mM NaCl, 1 mM DTT, 4% glycerol, room temperature, 30 min; GST-TFs on glutathione beads, 16-mer random dsDNA library, 0.1% formaldehyde crosslink after washing; high values mean tight binding
# FLI1 = target: T1, FLI1 (Homo sapiens, UniProt Q01543 1-452); conditions: protein: recombinant; tags: N-terminal GST; dsDNA, one strand shown
# T1 sequence: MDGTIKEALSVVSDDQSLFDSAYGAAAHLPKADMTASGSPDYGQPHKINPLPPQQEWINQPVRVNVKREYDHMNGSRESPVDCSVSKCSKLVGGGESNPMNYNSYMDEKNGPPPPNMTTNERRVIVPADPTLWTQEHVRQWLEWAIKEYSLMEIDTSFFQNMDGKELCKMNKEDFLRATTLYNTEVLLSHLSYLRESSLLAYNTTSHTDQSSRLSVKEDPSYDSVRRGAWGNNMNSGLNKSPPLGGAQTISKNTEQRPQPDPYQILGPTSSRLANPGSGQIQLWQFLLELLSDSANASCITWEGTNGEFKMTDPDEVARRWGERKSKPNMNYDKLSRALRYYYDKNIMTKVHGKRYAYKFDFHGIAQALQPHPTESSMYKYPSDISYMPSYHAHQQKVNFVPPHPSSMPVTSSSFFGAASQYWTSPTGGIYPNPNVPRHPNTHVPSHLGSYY
# Procedure, shortened: (§1)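 Beads coated with glutathione captured GST-fused human transcription factors that had been expressed in yeast, and the factors were then given DNA barcodes and pooled with a tag-only sample. The pools were incubated with 200 nmole of a random double-stranded 16-mer DNA library in Tris/NaCl/DTT/glycerol buffer for 30 min at room temperature, washed, crosslinked with 0.1% formaldehyde and proximity-ligated with BsaI/T4 ligase at 37 °C for 1 h. PCR amplification and Illumina NextSeq500 sequencing came last. Binding signal is each hexamer's read frequency for a factor divided by its frequency for the tag-only sample.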
# ELK1 = target: T2, ELK1 (Homo sapiens, UniProt P19419 1-428); conditions: protein: recombinant; tags: N-terminal GST; dsDNA, one strand shown
# T2 sequence: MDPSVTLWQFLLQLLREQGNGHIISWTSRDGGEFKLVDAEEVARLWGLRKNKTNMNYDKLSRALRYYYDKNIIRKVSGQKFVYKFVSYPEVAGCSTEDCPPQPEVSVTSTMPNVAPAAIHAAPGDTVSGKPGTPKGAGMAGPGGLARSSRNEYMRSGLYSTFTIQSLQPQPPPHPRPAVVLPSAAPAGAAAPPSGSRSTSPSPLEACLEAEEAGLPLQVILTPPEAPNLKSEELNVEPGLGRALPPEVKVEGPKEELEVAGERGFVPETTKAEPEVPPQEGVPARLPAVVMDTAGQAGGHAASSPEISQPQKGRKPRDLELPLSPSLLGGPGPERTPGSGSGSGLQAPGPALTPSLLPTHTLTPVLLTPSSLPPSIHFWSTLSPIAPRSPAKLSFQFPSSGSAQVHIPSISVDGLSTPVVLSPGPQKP
# Procedure, shortened: as §1
# GABPA = target: T3, GABPA (Homo sapiens, UniProt Q06546 1-454); conditions: protein: recombinant; tags: N-terminal GST; dsDNA, one strand shown
# T3 sequence: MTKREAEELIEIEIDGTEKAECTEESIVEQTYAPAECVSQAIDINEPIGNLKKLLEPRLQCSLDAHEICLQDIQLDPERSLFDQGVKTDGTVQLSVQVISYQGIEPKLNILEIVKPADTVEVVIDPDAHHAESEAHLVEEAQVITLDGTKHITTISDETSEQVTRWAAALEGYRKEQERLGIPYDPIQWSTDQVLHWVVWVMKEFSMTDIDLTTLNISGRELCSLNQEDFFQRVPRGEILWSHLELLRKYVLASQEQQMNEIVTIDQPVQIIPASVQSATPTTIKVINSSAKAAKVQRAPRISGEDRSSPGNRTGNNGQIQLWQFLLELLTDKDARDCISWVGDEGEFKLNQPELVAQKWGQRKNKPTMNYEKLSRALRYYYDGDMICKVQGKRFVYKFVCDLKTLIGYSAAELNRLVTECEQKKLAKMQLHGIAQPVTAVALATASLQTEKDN
# Procedure, shortened: as §1
# ERG = target: T4, ERG (Homo sapiens, UniProt P11308 1-479); conditions: protein: recombinant; tags: N-terminal GST; dsDNA, one strand shown
# T4 sequence: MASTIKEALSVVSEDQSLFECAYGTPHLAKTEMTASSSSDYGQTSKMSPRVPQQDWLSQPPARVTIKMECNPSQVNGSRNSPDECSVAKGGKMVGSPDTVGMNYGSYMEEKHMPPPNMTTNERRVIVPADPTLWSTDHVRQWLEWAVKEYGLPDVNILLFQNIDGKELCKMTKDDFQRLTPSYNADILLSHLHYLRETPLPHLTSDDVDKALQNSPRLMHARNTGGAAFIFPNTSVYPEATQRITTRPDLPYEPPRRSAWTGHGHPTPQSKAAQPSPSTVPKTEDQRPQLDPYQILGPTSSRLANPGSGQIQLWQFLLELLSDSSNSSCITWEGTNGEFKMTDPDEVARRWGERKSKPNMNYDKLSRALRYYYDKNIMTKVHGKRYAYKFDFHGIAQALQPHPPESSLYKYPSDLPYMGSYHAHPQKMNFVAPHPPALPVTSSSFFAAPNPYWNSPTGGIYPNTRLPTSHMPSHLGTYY
# Procedure, shortened: as §1
# ELF1 = ELF1 (Homo sapiens, UniProt P32519 1-619); conditions: protein: recombinant; tags: N-terminal GST; dsDNA, one strand shown
# Sequence of ELF1 (P32519 whole entry): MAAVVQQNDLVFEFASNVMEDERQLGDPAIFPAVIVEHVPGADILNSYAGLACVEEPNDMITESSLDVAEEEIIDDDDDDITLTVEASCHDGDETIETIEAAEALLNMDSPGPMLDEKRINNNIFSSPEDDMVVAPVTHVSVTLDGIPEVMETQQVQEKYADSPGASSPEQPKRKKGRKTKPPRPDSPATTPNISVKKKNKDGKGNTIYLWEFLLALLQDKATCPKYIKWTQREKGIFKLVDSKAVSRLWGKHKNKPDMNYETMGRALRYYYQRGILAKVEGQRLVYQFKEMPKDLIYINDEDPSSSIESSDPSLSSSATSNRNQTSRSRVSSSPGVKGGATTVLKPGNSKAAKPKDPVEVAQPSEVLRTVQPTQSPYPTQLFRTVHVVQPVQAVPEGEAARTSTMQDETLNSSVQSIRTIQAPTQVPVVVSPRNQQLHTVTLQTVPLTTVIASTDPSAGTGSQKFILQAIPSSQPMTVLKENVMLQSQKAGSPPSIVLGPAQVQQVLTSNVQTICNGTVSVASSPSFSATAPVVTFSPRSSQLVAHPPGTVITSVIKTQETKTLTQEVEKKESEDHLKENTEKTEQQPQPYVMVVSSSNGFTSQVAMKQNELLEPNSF
# Procedure, shortened: as §1
# EHF = target: T5, EHF (Homo sapiens, UniProt Q9NZC4 1-300); conditions: protein: recombinant; tags: N-terminal GST; dsDNA, one strand shown
# T5 sequence: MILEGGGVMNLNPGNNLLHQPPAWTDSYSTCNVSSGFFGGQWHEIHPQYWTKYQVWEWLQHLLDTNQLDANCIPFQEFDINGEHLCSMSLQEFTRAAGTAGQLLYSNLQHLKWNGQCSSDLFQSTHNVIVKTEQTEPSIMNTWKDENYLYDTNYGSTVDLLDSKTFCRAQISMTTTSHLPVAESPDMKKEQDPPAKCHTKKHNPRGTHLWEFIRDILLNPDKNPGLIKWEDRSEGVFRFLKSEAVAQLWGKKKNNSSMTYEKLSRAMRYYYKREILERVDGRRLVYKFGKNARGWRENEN
# Procedure, shortened: as §1
# SPI1 = SPI1 (Homo sapiens, UniProt P17947 1-270); conditions: protein: recombinant; tags: N-terminal GST; dsDNA, one strand shown
# Procedure, shortened: as §1
# SPIB = SPIB (Homo sapiens, UniProt Q01892 1-262); conditions: protein: recombinant; tags: N-terminal GST; dsDNA, one strand shown
# Sequence of SPIB (Q01892 whole entry): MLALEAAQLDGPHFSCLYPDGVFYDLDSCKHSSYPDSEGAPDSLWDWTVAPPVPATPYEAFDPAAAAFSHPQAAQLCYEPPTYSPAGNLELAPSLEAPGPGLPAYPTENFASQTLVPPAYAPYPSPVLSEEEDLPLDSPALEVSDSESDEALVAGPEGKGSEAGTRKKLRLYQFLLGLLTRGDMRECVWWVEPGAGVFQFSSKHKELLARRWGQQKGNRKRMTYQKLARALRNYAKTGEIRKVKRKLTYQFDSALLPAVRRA
# Procedure, shortened: as §1
# ELK3 = target: T6, ELK3 (Homo sapiens, UniProt P41970 1-407); conditions: protein: recombinant; tags: N-terminal GST; dsDNA, one strand shown
# T6 sequence: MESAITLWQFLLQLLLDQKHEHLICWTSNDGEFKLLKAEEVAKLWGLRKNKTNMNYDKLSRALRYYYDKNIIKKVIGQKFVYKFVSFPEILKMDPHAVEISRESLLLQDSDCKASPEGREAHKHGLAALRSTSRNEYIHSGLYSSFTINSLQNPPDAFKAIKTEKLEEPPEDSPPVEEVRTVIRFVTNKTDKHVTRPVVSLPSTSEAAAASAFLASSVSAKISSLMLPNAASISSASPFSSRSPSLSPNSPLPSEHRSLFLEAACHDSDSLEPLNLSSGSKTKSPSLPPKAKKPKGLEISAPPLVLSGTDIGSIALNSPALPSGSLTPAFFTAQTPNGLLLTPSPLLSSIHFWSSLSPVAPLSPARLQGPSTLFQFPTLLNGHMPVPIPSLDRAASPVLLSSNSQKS
# Procedure, shortened: as §1
# FEV = target: T7, FEV (Homo sapiens, UniProt Q99581 1-238); conditions: protein: recombinant; tags: N-terminal GST; dsDNA, one strand shown
# T7 sequence: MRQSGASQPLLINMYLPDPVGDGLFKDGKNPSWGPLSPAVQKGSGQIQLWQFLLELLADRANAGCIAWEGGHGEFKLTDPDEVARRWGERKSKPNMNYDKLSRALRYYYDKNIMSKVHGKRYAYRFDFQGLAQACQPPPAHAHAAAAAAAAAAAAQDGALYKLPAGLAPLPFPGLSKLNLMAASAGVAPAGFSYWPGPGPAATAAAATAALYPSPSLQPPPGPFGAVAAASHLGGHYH
# Procedure, shortened: as §1
# ETV5 = ETV5 (Homo sapiens, UniProt P41161 1-510); conditions: protein: recombinant; tags: N-terminal GST; dsDNA, one strand shown
# Sequence of ETV5 (P41161 whole entry): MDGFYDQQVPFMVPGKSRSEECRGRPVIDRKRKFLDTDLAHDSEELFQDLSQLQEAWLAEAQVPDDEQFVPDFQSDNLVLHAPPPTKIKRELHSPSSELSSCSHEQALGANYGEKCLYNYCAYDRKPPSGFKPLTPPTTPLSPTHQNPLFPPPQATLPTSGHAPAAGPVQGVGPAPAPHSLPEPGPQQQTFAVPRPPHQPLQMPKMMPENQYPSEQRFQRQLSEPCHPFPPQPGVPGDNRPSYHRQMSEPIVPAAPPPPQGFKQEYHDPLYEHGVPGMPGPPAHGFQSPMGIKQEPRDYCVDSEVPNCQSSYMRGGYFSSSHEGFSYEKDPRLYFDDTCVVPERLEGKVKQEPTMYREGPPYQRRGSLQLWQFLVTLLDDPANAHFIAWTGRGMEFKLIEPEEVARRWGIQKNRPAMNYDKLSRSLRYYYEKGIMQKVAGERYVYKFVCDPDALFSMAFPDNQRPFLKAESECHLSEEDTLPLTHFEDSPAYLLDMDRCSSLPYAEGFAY
# Procedure, shortened: as §1
# HSF1 = HSF1 (Homo sapiens, UniProt Q00613 1-529); conditions: protein: recombinant; tags: N-terminal GST; chain copies: 3; dsDNA, one strand shown
# Sequence of HSF1 (Q00613 whole entry): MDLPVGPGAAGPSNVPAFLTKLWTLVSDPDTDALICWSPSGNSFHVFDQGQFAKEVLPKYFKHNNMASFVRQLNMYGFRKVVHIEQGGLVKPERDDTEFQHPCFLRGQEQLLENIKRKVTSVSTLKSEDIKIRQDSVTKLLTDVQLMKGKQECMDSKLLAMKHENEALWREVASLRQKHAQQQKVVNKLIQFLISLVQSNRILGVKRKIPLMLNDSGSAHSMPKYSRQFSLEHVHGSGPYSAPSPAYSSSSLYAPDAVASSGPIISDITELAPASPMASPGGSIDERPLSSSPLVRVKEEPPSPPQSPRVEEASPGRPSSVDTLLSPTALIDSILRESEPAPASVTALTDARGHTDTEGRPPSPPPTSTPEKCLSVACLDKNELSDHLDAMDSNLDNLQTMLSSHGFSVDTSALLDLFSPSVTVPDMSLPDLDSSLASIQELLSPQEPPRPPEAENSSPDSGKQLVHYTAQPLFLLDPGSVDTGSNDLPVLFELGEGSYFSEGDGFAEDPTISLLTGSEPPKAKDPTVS
# Procedure, shortened: as §1
# SPIC = target: T8, SPIC (Homo sapiens, UniProt Q8N5J4 1-248); conditions: protein: recombinant; tags: N-terminal GST; dsDNA, one strand shown
# T8 sequence: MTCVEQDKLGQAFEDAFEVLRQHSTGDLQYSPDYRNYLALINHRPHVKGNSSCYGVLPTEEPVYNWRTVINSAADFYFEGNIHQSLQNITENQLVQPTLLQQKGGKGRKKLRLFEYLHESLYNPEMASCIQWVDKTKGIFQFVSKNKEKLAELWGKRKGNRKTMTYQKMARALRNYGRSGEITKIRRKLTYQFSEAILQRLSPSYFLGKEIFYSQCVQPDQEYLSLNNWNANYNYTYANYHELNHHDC
# Procedure, shortened: as §1
# ELF4 = ELF4 (Homo sapiens, UniProt Q99607 1-663); conditions: protein: recombinant; tags: N-terminal GST; dsDNA, one strand shown
# Sequence of ELF4 (Q99607 whole entry): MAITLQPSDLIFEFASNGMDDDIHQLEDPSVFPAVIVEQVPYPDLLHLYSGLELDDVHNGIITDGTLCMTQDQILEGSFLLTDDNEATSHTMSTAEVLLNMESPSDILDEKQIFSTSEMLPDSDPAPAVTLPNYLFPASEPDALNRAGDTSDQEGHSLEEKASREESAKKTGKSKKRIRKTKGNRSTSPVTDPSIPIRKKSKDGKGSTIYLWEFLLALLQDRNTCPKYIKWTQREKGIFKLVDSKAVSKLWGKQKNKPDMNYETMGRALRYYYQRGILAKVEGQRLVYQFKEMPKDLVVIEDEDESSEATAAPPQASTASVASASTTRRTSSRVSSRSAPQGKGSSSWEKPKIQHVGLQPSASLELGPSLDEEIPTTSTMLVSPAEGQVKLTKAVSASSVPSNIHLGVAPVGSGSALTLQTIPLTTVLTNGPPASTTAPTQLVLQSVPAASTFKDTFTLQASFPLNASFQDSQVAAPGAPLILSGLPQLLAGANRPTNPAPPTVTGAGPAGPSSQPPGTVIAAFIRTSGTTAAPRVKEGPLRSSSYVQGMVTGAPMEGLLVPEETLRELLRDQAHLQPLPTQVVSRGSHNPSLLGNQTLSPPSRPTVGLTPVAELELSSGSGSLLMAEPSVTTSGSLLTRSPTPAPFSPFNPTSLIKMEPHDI
# Procedure, shortened: as §1
# ELK4 = target: T9, ELK4 (Homo sapiens, UniProt P28324-2 1-405); conditions: protein: recombinant; tags: N-terminal GST; dsDNA, one strand shown
# T9 sequence: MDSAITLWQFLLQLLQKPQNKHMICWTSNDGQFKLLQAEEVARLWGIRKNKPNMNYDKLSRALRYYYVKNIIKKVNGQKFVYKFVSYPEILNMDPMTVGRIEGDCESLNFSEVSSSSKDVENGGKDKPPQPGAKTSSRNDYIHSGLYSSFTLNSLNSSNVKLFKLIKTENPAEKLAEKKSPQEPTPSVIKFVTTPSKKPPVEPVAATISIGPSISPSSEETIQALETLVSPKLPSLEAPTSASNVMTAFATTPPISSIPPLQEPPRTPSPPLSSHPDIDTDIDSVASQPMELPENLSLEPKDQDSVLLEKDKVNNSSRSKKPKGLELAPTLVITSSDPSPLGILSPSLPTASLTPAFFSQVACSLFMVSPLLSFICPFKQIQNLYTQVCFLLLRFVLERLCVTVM
# Procedure, shortened: as §1
# ETV2 = target: T10, ETV2 (Homo sapiens, UniProt O00321 1-342); conditions: protein: recombinant; tags: N-terminal GST; dsDNA, one strand shown
# T10 sequence: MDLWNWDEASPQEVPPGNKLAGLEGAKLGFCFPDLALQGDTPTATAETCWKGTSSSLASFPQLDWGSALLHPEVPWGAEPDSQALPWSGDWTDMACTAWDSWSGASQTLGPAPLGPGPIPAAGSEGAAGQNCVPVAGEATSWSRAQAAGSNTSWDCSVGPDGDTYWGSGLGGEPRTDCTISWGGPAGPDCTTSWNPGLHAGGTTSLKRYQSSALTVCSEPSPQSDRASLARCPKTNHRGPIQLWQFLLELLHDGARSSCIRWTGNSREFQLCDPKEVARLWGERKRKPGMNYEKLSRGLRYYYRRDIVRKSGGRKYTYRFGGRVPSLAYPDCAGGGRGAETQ
# Procedure, shortened: as §1
# ELF3 = target: T11, ELF3 (Homo sapiens, UniProt P78545 1-371); conditions: protein: recombinant; tags: N-terminal GST; dsDNA, one strand shown
# T11 sequence: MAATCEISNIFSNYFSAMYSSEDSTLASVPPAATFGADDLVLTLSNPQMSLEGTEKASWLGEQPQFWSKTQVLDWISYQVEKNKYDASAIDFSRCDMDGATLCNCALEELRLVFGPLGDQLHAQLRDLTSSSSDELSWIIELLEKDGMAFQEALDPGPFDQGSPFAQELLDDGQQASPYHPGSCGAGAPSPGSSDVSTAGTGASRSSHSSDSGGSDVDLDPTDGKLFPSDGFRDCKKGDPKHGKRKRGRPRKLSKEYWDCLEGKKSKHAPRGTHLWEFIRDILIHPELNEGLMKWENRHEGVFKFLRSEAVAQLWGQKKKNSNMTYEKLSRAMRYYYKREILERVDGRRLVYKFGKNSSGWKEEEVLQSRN
# Procedure, shortened: as §1
# CRX = CRX (Homo sapiens, UniProt O43186 1-299); conditions: protein: recombinant; tags: N-terminal GST; dsDNA, one strand shown
# Sequence of CRX (O43186 whole entry): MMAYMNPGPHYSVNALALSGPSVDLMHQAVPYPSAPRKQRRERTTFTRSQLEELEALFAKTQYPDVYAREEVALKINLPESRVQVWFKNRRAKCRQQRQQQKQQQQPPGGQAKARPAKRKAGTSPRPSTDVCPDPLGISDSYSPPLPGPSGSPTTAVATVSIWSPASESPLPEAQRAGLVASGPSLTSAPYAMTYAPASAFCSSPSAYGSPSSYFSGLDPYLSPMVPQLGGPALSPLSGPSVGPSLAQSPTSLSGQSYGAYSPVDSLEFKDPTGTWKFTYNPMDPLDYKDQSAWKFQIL
# Procedure, shortened: as §1
# ETV1 = ETV1 (Homo sapiens, UniProt P50549 1-477); conditions: protein: recombinant; tags: N-terminal GST; dsDNA, one strand shown
# Sequence of ETV1 (P50549 whole entry): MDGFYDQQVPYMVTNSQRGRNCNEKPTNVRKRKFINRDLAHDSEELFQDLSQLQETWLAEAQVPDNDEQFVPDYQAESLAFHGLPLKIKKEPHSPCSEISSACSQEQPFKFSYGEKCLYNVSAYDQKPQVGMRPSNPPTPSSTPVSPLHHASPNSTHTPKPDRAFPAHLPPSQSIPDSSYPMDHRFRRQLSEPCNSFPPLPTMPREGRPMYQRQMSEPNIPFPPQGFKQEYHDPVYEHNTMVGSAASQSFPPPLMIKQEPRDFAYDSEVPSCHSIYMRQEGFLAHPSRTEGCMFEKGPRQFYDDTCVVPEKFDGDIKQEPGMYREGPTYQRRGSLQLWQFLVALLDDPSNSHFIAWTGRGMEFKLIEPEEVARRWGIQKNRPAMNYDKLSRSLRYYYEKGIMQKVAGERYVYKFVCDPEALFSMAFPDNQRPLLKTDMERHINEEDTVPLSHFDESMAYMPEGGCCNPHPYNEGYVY
# Procedure, shortened: as §1
sequence,measurement,setting,value
ATAATA,binding signal,FLI1,"1.13 fold enrichment (6-mer frequency, TF over GST control)"
same,binding signal,ELK1,"1.07 fold enrichment (6-mer frequency, TF over GST control)"
same,binding signal,GABPA,"1.18 fold enrichment (6-mer frequency, TF over GST control)"
same,binding signal,ERG,"1.17 fold enrichment (6-mer frequency, TF over GST control)"
same,binding signal,ELF1,"1.23 fold enrichment (6-mer frequency, TF over GST control)"
same,binding signal,EHF,"1.24 fold enrichment (6-mer frequency, TF over GST control)"
same,binding signal,SPI1,"1.18 fold enrichment (6-mer frequency, TF over GST control)"
same,binding signal,SPIB,"1.18 fold enrichment (6-mer frequency, TF over GST control)"
same,binding signal,ELK3,"1.11 fold enrichment (6-mer frequency, TF over GST control)"
same,binding signal,FEV,"1.17 fold enrichment (6-mer frequency, TF over GST control)"
same,binding signal,ETV5,"1.18 fold enrichment (6-mer frequency, TF over GST control)"
same,binding signal,HSF1,"1.67 fold enrichment (6-mer frequency, TF over GST control)"
same,binding signal,SPIC,"1.21 fold enrichment (6-mer frequency, TF over GST control)"
same,binding signal,ELF4,"1.14 fold enrichment (6-mer frequency, TF over GST control)"
same,binding signal,ELK4,"1.14 fold enrichment (6-mer frequency, TF over GST control)"
same,binding signal,ETV2,"1.1 fold enrichment (6-mer frequency, TF over GST control)"
same,binding signal,ELF3,"1.15 fold enrichment (6-mer frequency, TF over GST control)"
same,binding signal,CRX,"2.14 fold enrichment (6-mer frequency, TF over GST control)"
same,binding signal,ETV1,"1.17 fold enrichment (6-mer frequency, TF over GST control)"
